Assay results reported in PubChem BioAssay (NCI).
This is part of a sample that, as a whole, favours compounds with a hit. Of some 83,000 tested, about 20% had one in any assay.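 Method: cells in 96-well plates; compound added at one concentration; 48 h incubation; percent growth measured; values under 10 scored active.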 The source made the active and inactive calls.

The compounds below were run on M14 melanoma (assay: NCI-60 one-dose screen, 48 h (100 = growth as untreated, 0 = no growth, -100 = all killed)). Conditions: 10 µM unless noted.

| SMILES | growth |
| --- | --- |
| N#Cc1c(N)[nH]c(S)c1C#N | 100% (inactive) |
| NC(=Nc1ccccc1)SCCCCSC(N)=Nc1ccccc1 | 84.6% (inactive) |
| CN(C)c1cccc2c(S(=O)(=O)N[C@H]3CC[C@H]4[C@@H]5CCc6cc(O)ccc6[C@H]5CC[C@]34C)cccc12 | 31.3% (inactive) |
| CCCCCCCCCCCCCCCCCc1nccn1CCO | 64.9% (inactive) |
| COC(=O)CCC1=C(C)/C(=C/c2[nH]c(-c3ccc[nH]3)cc2OC)N=C1C | 4.36% (active) |
| NC(=O)N/N=C/c1ccc(Br)o1 | 101% (inactive) |
| COc1ccc(OC)c2c1[nH]c(=O)c1c3ccccc3cn21 | -54.3% (active) |
| O=C1C(=O)c2ccc(Br)cc2-c2cc(Br)ccc21 | 68% (inactive) |
| O=c1c(O)cccn1CCCNCCCN(CCCn1cccc(O)c1=O)CCCn1cccc(O)c1=O | 103% (inactive) |
| CN(CCOc1ccc(CC2SC(=O)NC2=O)cc1)c1ccccn1 (stereo not given) | 99.7% (inactive) |
| COc1cccc2c1C(=O)c1c(O)c3c(c(O)c1C2=O)C[C@@](O)(/C(C)=N/NC(=O)c1cccc([N+](=O)[O-])c1)C[C@@H]3OC1CC(N)C(O)C(C)O1 (stereo not given in full) | -43.8% (active) |
| Cc1nnc(Nc2ccc(NC(=O)Nc3ccc(Cl)cc3)cc2)c2ccccc12 | 37.3% (inactive) |
| O=C(Nc1ccc(Cl)cc1)Nc1ccc(Nc2nncc3ccccc23)cc1 | 19.3% (inactive) |
| OCc1nnn(-c2ccccc2)c1CO | 110% (inactive) |
| COc1ccc2c(c1)C(=O)c1c-2c(=O)n(CCCCCCC(=O)NO)c2ccccc12 | -0.387% (active) |
